# Results taken from PubChem BioAssay (NCI).
# The panel holds about 83,000 compounds, 20% with a hit somewhere; the sample as a whole holds those more often.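 48-hour exposure, single concentration, 96-well plates; percent growth endpoint where 0 means no net growth. Active: below 10.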 Values without a mark were called inactive. The source made the active and inactive calls.
# How the values were obtained:
# Assay in all cases: NCI-60 one-dose screen, 48 h (100 = growth as untreated, 0 = no growth, -100 = all killed)
# Details in all cases: 10 µM unless noted
# [1] = test system: T-47D breast
# [2] = test system: BT-549 breast
# [3] = test system: MDA-MB-435 melanoma
# [4] = test system: SW-620 colon
# [5] = test system: MCF7 breast
# [6] = test system: HCT-116 colon
# [7] = test system: HCC-2998 colon
# [8] = test system: KM12 colon
SMILES,growth [1],growth [2],growth [3],growth [4],growth [5],growth [6],growth [7],growth [8]
O=S(=O)(Nc1cc(Br)c(O)c2ccccc12)c1ccc(F)cc1,6.12% (active),100%,-90.4% (active),104%,49.1%,51%,97.8%,86.4%
Cc1noc(C)c1C(=O)OCc1coc2ccccc2c1=O,28%,69.2%,59.8%,32.1%,49.6%,41.4%,105%,95.8%
CN(C)c1ccc(/C=C/C(=O)c2ccc(-n3cc(CN4CCN(c5cc6c(cc5F)c(=O)c(C(=O)O)cn6C5CC5)CC4)nn3)cc2)cc1,76.8%,32%,64.7%,43.2%,24.2%,-10.3% (active),79.3%,32.9%
O=C(/C=C/c1cn(-c2ccccc2)nc1-c1ccc([N+](=O)[O-])cc1)c1ccc(Cl)cc1,31.4%,62.7%,59.5%,-27.6% (active),25.4%,-12.6% (active),-22% (active),41.8%
CC(C)(C)n1cc(-c2ccnc(NCCCNS(=O)(=O)c3ccc(F)cc3)c2)c(-c2cccc(F)c2)n1,24.6%,50.2%,73.8%,22.4%,41.2%,37%,54.7%,40.9%
CCN(CC)c1nc(SCc2ccccc2Cl)ncc1C,86.3%,134%,108%,105%,106%,94.2%,106%,108%
Clc1ccc(Nc2nnc(COc3ccccc3)c3ccccc23)cc1,-5.86% (active),-9.97% (active),-3.33% (active),15.4%,1.31% (active),1.21% (active),8.55% (active),0.179% (active)
CC(C)(C)n1cc(-c2ccnc(NCCNS(=O)(=O)c3cccc(F)c3)c2)c(-c2ccccc2)n1,44.2%,93%,99.8%,94.2%,67.8%,79%,91%,93.5%
COc1ccc(-c2cn(-c3cc(OC)c(OC)c(OC)c3)c(=O)n2C(C)=O)cc1,73.9%,83.5%,79.4%,96.2%,89%,85%,84.3%,93.3%
O=C1c2c(c3c4ccccc4[nH]c3c3ccc4ccccc4c23)C(=O)N1CCN1CCCCC1,13.6%,78.9%,67.2%,30.5%,17.1%,23.1%,-0.0363% (active),48%
O=C(NCCCCNC(=O)OCc1ccc2c(Cl)cc(Cl)c(O)c2n1)OCc1ccc2c(Cl)cc(Cl)c(O)c2n1,61%,15.3%,-48.7% (active),19.5%,13.7%,7.49% (active),18.5%,6.41% (active)
O=C1Nc2ccccc2/C1=C\c1nc(-c2ccccc2F)n2ccccc12,21.2%,24.5%,44.1%,26.2%,27.8%,-36.4% (active),86.1%,34.4%
CCCCNc1ccc(C#N)c(OCCN(CC)CC)c1,104%,98.2%,104%,109%,93.8%,104%,108%,112%
CN(C)CCCC1(c2ccc(F)cc2)OCc2cc(-c3cncc4ccccc34)ccc21 (stereo not given),55.9%,76.8%,8.32% (active),34.2%,23.5%,22.5%,7.15% (active),34.5%
CC1=C(C(=O)OC(C)C)C(c2ccc3c(c2)OCO3)NC(=S)N1 (stereo not given),91.4%,96%,106%,107%,98.7%,95.6%,115%,108%
CO/N=C(/C)c1ccc(NC(=O)CSc2nnc(-c3ccncc3)n2-c2ccccc2)cc1,17.4%,6.99% (active),47%,84.2%,42%,4.38% (active),82.3%,61.9%
CC(C)=CCC[C@](C)(O)[C@H]1CC[C@]2(C)[C@@H]1CC[C@@H]1[C@@]3(C)Cc4nccnc4C(C)(C)[C@@H]3CC[C@]12C,51.5%,74.8%,64.6%,71.1%,-59.3% (active),46.9%,79.4%,75%
CN1CCN(C(=O)OCc2ccc3c(Cl)cc(Cl)c(O)c3n2)CC1,58.6%,87%,60.5%,52.4%,43.6%,32.9%,74.4%,48.7%
O=C(OCc1ccc2c(Cl)cc(Cl)c(O)c2n1)n1cncn1,36.1%,50.4%,27.9%,24.7%,23.2%,30.1%,54.4%,21.8%
CC(C)=NNc1ccccn1,15.4%,62.5%,55.2%,26.2%,18%,23.6%,48.1%,38.2%
COc1ccc(-c2cc(-c3ccc(Cl)cc3)c(C#N)c(=O)n2CCCCC(=O)Nc2ccccc2N)cc1,37.5%,46.1%,39%,71.8%,41.6%,24.4%,68.3%,39.4%
COc1ccc(/C=C2\C(=O)N=C3N2NC(c2cc(Br)ccc2O)C=C(C)N3c2ccccc2)cc1 (stereo not given),89.6%,88%,94.5%,104%,83.7%,98.1%,87.1%,102%
O=S(=O)(NCCNc1cc(-c2c(-c3cccc(O)c3)nc3sccn23)ccn1)c1ccc(C(F)(F)F)cc1,-1.89% (active),26.6%,10.7%,47.3%,16.2%,26.6%,70.6%,26.7%
Brc1ccc(-n2cc(-c3nn[nH]n3)c(-c3cccs3)n2)cc1,95.6%,95.3%,106%,102%,90.1%,91.5%,105%,103%
CC(=O)OCc1nc(C#N)c(N(C)C)o1,83.9%,91.2%,100%,101%,92.9%,93.4%,97%,110%
O=C(/C=C(/C=C/c1cccc2[nH]ccc12)OB(F)F)/C=C/c1cccc2[nH]ccc12,7.95% (active),-19.5% (active),-34.4% (active),1.96% (active),4.29% (active),-84.7% (active),-84.1% (active),-17.3% (active)
COC(=O)[C@]1(C)CCC[C@]2(C)[C@H]3C[C@H]4C(C(C)C)=C[C@]3(CC[C@H]21)[C@H]1[C@@H]4[C@@H](OCCC#N)CC[C@@H]1OCCC#N,9.81% (active),19.8%,42.7%,47.8%,9.07% (active),15.4%,65.1%,40.2%
O=C(O)CNC1=C(Cl)C(=O)c2ccccc2C1=O,78.1%,87.5%,102%,102%,81.8%,100%,114%,104%

SMILES,growth [1],growth [2],growth [3],growth [4],growth [5],growth [6],growth [7],growth [8]
COc1cc(-c2nc(SCC(C)C)nc(Nc3cccc4ccccc34)c2C#N)cc(OC)c1OC,70.3%,110%,99.3%,95.3%,94%,37.7%,118%,97.5%
O=C(NNC(=O)c1ccc(-n2cc(-c3ccccc3)nn2)cc1)Nc1ccccc1,102%,97.9%,105%,101%,99.4%,94.3%,116%,107%
CC[C@@H](C(=O)[C@@H](C)[C@@H](O)[C@H](C)[C@@H]1O[C@@H]([C@@H](CC)C(=O)NCCc2ccc(F)cc2)CC[C@@H]1C)C1O[C@]2(C=CC(=O)[C@]3(CC[C@@](C)([C@H]4CC[C@](O)(CC)[C@H](C)O4)O3)O2)[C@H](C)C[C@@H]1C (stereo not given in full),15%,54.1%,39.3%,40.4%,18.4%,16.9%,63.8%,42.6%
CC(=O)c1cc(O)c2ccccc2c1O,87.1%,91.7%,111%,108%,75.2%,95.4%,166%,106%
CCOC(=O)c1c(NC(=O)c2ccc(C(C)C)cc2)sc2c(CN(C)C)c(O)ccc12,61%,89.7%,21.3%,-58.6% (active),15.2%,4.82% (active),-55.8% (active),1.36% (active)
CN(C)CCNC(=O)c1cccc(-c2cnc3ccc(-c4ccc5c(c4)OCO5)nn23)c1,75.2%,80.7%,86%,52.8%,27.1%,5.58% (active),77.3%,17.6%
CCN(CC)CCSc1nc(-c2ccccc2)c(C#N)c(=O)[nH]1,93.8%,94.9%,103%,94.4%,104%,105%,-6.88% (active),118%
N#Cc1cccc(NC(=O)c2oc3ccccc3c2-c2cnn(-c3ccccc3)c2)c1,49.6% [50 µM],72.5% [50 µM],97.9% [50 µM],89% [50 µM],57.3% [50 µM],70.9% [50 µM],71.1% [50 µM],81.5% [50 µM]
CC(C)CCNC(=O)Cn1cccc(NC(=O)OCc2ccccc2)c1=O,104%,110%,115%,108%,95.1%,110%,103%,107%
N#Cc1nc(-c2ccccc2)oc1S(=O)(=O)N1CCOCC1,65.4%,86.6%,89.4%,56.6%,32.5%,19.9%,104%,97.8%
CCCCNC(=O)Oc1ccc(/C(=C(/CC)Cc2ccccc2)c2ccc(OCCN3CCCCCC3)cc2)cc1,-24.9% (active),87.3%,61.5%,25.1%,0.876% (active),-76.3% (active),34%,37.5%
O=C1Nc2ccccc2[C@]12CC(c1ccccc1)=NN2,66.6%,59.3%,-1.7% (active),23.4%,29.5%,26.2%,65%,31.9%
C#CCOc1cccc(Nc2ncnc3ccc(NC(=O)CCl)cc23)c1,-39.1% (active),-68.9% (active),-2.66% (active),-27.1% (active),-20.1% (active),-51.3% (active),-61.9% (active),-51.4% (active)
CCCCCCCCCCCCCCCCCCOc1ccccc1CC(=O)OCC[N+]1(C)CCCC1,62%,67%,23.4%,21.4%,32.3%,29.2%,3.99% (active),13.3%
CCOC(=O)Cn1c(O)c(N=Nc2ccc(S(N)(=O)=O)cc2)c2cc(Br)ccc21,78.1%,119%,92%,62.7%,84%,13.9%,95.5%,70.7%
c1cc2[nH]ncc2cc1-c1nc2ccc3[nH]ncc3c2c2c1CCCC2,4.77% (active),12%,2.02% (active),9.28% (active),21.7%,0.11% (active),13.8%,13.2%
O=C1c2c(c3c4ccc(Br)cc4oc3c3[nH]c4ccccc4c23)C(=O)N1O,11.8%,27.6%,19.1%,37.3%,22.4%,17.9%,66.9%,17.1%
O=C(CN1C(=O)CCC1=O)Nc1ncc(Cc2ccc(F)cc2)s1,103%,97.5%,102%,102%,92.4%,104%,92.5%,103%
C=C1C(=O)O[C@H]2[C@H]1CC/C(COC(=O)NCc1cc[nH]c1)=C\CC[C@@]1(C)O[C@@H]21,69.5%,55.6%,34.2%,21.6%,34.8%,36.1%,95%,78.2%
O=c1oc2ccc([N+](=O)[O-])cc2cc1Br,101%,112%,104%,98.1%,97.7%,105%,114%,107%
CC(=O)[C@@H]1CCC=C2CC[C@]3(C)[C@@H](CC[C@@H]4[C@@]5(C)CCCNC(C)(C)[C@@H]5CC[C@]43C)[C@H]21,33.9%,75.9%,-71.1% (active),-58.9% (active),-72.9% (active),-96.2% (active),-93.8% (active),-79% (active)
CS(=O)(=O)Nc1cc(-c2ccc3ncnc(Nc4ccc5c(cnn5Cc5ccccn5)c4)c3c2)cnc1Cl,18.5%,56.7%,77.5%,84.3%,36%,92.9%,80.4%,95.4%
O=[N+]([O-])C1C(c2ccccc2)C12c1ccccc1-c1ccccc12 (stereo not given),57.6%,-42.3% (active),-23.1% (active),3.12% (active),9.88% (active),-18.8% (active),-18.8% (active),1.09% (active)
CCOC(=O)CSc1ncnc2c1c(-c1ccccc1)c(-c1ccccc1)n2-c1ccc(C)cc1,9.51% (active),61.8%,74.2%,81.2%,52.5%,53.5%,75.8%,50.2%
CC1(C)CC2=C3C=C[C@@H]4[C@@]5(C)CCC(=O)C(C)(C)[C@@H]5CC[C@@]4(C)[C@]3(C)CC[C@@]2(C(=O)O)CC1=O,74.4%,41.5%,49.4%,66.9%,57.3%,64.6%,84.3%,78.3%
C/C(=N\NC(=O)c1ccccc1O)c1cccc(/C(C)=N/NC(=O)c2ccccc2O)n1,41.8%,-2.08% (active),40%,31.2%,44.3%,27.1%,18.4%,22.6%
O=C1/C(=C/c2ccc(Cl)c(Cl)c2)CN(C(=O)C(Cl)Cl)C/C1=C\c1ccc(Cl)c(Cl)c1,-36.7% (active),-58.5% (active),-68.7% (active),-71.5% (active),-57.7% (active),-92.5% (active),-88.8% (active),-71.2% (active)
